Bioassay records: PubChem BioAssay, The Scripps Research Institute Molecular Screening Center
FBW7 activator – FBW7 E3 ligase activators, primary screen, biochemical, AlphaScreen, human | AID 1259310, 2017 | AlphaScreen FBW7–phospho-cyclin E peptide binding, activator screen | 650,000 tested, 0.13% active | F-box/WD repeat-containing protein 7 (Homo sapiens), Q969H0 | normalized activity (activation), % at 26.1 µM; in the data active means normalized activity above about 1.9%;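 further: purified mutant Fbw7 with reduced substrate affinity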
GPR151 activ – activators of human GPR151, primary screen, cell-based, PathHunter beta-arrestin, luminescence. G-protein coupled receptor 151 (Homo sapiens), Q8TDV0. PathHunter beta-arrestin GPR151 cells. activation, % at 11.2 µM. 650,000 tested, 1% active. AID 1508602, 2020; in the data active means activation above about 4.9%
Target sequence (Q8TDV0 whole entry, looked up): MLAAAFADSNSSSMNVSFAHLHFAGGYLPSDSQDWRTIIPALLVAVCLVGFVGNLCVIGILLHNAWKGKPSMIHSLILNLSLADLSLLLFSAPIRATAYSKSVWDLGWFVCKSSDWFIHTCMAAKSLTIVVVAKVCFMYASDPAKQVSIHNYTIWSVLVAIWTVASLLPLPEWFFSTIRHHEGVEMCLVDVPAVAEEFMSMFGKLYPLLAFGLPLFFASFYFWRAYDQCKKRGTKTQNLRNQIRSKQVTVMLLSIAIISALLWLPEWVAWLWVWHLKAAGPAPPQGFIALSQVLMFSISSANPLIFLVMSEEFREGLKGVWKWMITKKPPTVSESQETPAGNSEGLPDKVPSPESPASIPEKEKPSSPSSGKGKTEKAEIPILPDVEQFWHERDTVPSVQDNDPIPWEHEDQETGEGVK
MITF primary – MITF inhibitors, primary screen, biochemical, AlphaScreen, human; AlphaScreen MITF homodimerization, bead proximity signal; inhibition, % at 2.6 µM; 650,000 tested, 0.91% active; AID 1259374, 2018; in the data active means inhibition above about 50%
TEAD-YAP block – TEAD-YAP interaction inhibition, primary screen, TEAD-YAP interaction inhibitor project, luminescence, HEK-TIYL cells; TEAD-Gal4/YAP UAS-luciferase luminescence; 640,000 tested, 1.4% active; inhibition, % at 9.12 µM; in the data active means inhibition above about 32%
GPR151 confirm – GPR151 activators, triplicate retest, confirmation, cell-based, PathHunter beta-arrestin, luminescence; 6,700 tested, under 10 active; GPR151 PathHunter beta-arrestin cells, 90 min; % of EA-reagent control over plate median; shares compounds with GPR151 activ; AID 1508609, 2020; activation, % at 11.2 µM;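 active means mean percent activation across replicates above the confirmation screen cutoff of 4.91%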
GPR119 ag – GPR119 activators in beta-arrestin cells, counter-screen for GPR151 activator project, cell-based, PathHunter beta-arrestin, luminescence, triplicate | shares compounds with GPR151 activ | 6,700 tested, 0.3% active | AID 1508611, 2020 | 90 min; 0 = compound-well median, 100 = enzyme-acceptor control | activation, % at 11.2 µM;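 active means mean percent activation in the counterscreen above 29.09%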;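 further: counterscreen on off-target GPR119 to flag nonselective hits from the GPR151 activator screen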
Hits are given with their value; . = inactive; / = not tested or not shown. Most compounds without a hit are left out; they make up all but 3.5% or so of the library.

SMILES	FBW7 activator	GPR151 activ	MITF primary	TEAD-YAP block	GPR151 confirm	GPR119 ag
CS(=O)(=O)N(CC(=O)N1CCCC1)c1ccc2c(c1)OCCO2	.	9.5	.	.	.	.
O=C(NC1CCN(Cc2ccccc2)CC1)c1csc(NCc2cccnc2)n1	.	5.0	.	.	.	.
CC1CC(C)CN(S(=O)(=O)c2ccc(C(=O)Oc3ccc(/C=C(\C#N)c4nc5ccccc5s4)cc3)cc2)C1 (stereo not drawn)	.	.	.	.	/	/
Cc1cc(NC(=O)NC(=O)c2ccc(Cl)c(Cl)c2)n[nH]1	.	6.6	.	.	.	.
CCN(CC)S(=O)(=O)c1ccc(OCc2ccccc2C#N)c([N+](=O)[O-])c1	.	5.0	.	.	.	.
COc1cccc(CN2CCN(Cc3cccc(OCCO)c3)CC2CCO)c1 (stereo not drawn)	.	5.2	.	.	.	.
Cc1ccc(NC(=O)C(=O)NCC(c2ccc3c(c2)OCO3)N2CCN(C)CC2)c(C)c1 (stereo not drawn)	.	6.5	.	.	.	.
Ic1ccc(OCCCNC2CCCC2)cc1	.	.	.	.	/	/
COc1cc(NC(=O)c2cccc(-n3ncc4cc(Nc5ccccc5Cl)ccc43)c2)cc(OC)c1OC	.	.	.	.	/	/
Cc1noc(CNC(=O)c2ccc3ccccc3n2)n1	.	5.4	.	.	.	.
Cc1cccc(C2=N/C(=C\c3ccc(I)o3)C(=O)O2)c1	.	5.3	.	.	.	.
COc1cc(NC(=O)CSc2ccc(C(=O)O)cn2)ccc1-n1cnnn1	.	8.2	.	.	.	.
CCN(CC)c1ccc(/C=N/NC(=O)c2ccc(O)cc2O)cc1	.	6.0	.	73.8	.	.
O=C(C1CCC1)N1CCOc2ccc(CN3CCN(c4ccccn4)CC3)cc2C1	.	.	.	.	/	/
CCCCC1=CC2=C(c3ccco3)C(=O)C(C)(OC(=O)c3ccc(Cl)nc3)C(=O)C2=CO1 (stereo not drawn)	.	6.5	.	/	.	.
COc1cccc(NC(=O)CSc2nc3ccc(OC)cc3cc2C#N)c1	.	5.1	.	.	.	.
Cc1ccc(C(=O)Nc2ccc(C(=O)N/N=C/c3cccc(C)n3)cc2)cc1	.	6.1	.	.	.	.
CCOc1ccc(N2CC(C(=O)N3CCC4(CC3)NC(=O)c3ccccc3N4)CC2=O)cc1 (stereo not drawn)	.	5.1	.	.	.	.
CC(=O)c1c(C)[nH]c(C(=O)COc2cc(C)cc(C)c2)c1C	.	5.6	.	.	.	.
CSc1nc(C(=O)N2CCc3nnc(CNC(=O)c4cccc(F)c4)n3CC2)cs1	.	5.2	.	.	.	.
COc1cc(C#N)cc(I)c1OC(=O)c1ccc([N+](=O)[O-])cc1	.	.	.	.	/	/
COc1ccc(-c2ccc3c(c2)CC(CNC(=O)c2ccoc2)O3)nn1 (stereo not drawn)	.	.	.	.	/	/
CCCC1=C(C(=O)OCC)C(c2ccccc2[N+](=O)[O-])n2ncnc2N1 (stereo not drawn)	.	.	.	.	/	/
Cc1ccc(N(CC(=O)Nc2cccc(C)c2)S(=O)(=O)c2c(C)noc2C)cc1	.	.	.	.	/	/
CCn1c2ccccc2c2cc(/C=N/O)ccc21	.	.	.	.	/	/
SMILES	FBW7 activator	GPR151 activ	MITF primary	TEAD-YAP block	GPR151 confirm	GPR119 ag
COc1ccccc1/C=C/C(=O)N1CCN(c2ccccc2)CC1	.	.	.	.	/	/
O=C(Nc1nnc(S(=O)(=O)N2CCCCC2)s1)c1ccc(Cl)cc1	.	5.6	.	.	.	.
O=C(Nc1ccc(Cl)cc1)Nc1ccc(I)cn1	.	.	.	.	/	/
Cc1ccc2c(COC(=O)COc3ccccc3C#N)cc(=O)oc2c1C	.	.	.	.	/	/
Fc1ccc(CSc2ccc3nnc(-c4cccnc4)n3n2)cc1	.	5.3	.	.	.	.
CCCCNC(=O)/C(=C/c1ccccc1)NC(=O)/C=C/c1ccco1	.	17	.	.	.	.
O=C(c1nc2sccn2c1CNCCc1cccnc1)N1CCCC1	.	11.7	.	.	.	.
CC(C)=CC1C=C(C)C(C)C(C)C1COC(=O)c1ccco1 (stereo not drawn)	.	.	.	.	/	/
C=CCOC(=O)C1=C(C)NC(=S)NC1c1ccccc1OCC (stereo not drawn)	.	.	.	.	/	/
Cc1c(=O)n(OCc2ccccc2F)c2ccccc2[n+]1[O-]	.	12	.	.	.	.
C/C(=N\NC(N)=O)c1c(O)c2ccccc2oc1=O	.	7.4	.	.	.	.
COCCN1Cc2cc3cc(C)ccc3nc2OCC1=O	.	7.2	.	.	.	.
COC(=O)CCS(=O)(=O)c1ccc(Cl)cc1	.	.	.	.	/	/
c1ccc(CNc2nc(Nc3ccc4ncccc4c3)nc3c2ncn3-c2ccccc2)cc1	.	.	.	.	/	/
COc1ccccc1NC(=O)c1c(NC(=O)c2ccccc2Cl)sc2c1CCCCC2	.	.	.	.	/	/
CCCCCC(=O)/C=C/[C@@H]1[C@@H](C/C=C\CCCC(=O)O)[C@@H](O)C[C@H]1O	/	5.5	.	/	.	.
Cc1ccn2c(C(=O)N/N=C\c3ccccc3[N+](=O)[O-])c(C)nc2c1	.	.	.	.	/	/
CSc1ccc(S(=O)(=O)N2CCN(Cc3ccccc3)CC2)cc1	.	.	.	.	/	/
CCc1ccccc1OCCn1cccc1/C=C1/C(=N)N2OC(C)=CC2=NC1=O	.	.	.	.	/	/
COCCCNc1nc2nonc2nc1N(C)Cc1ccccn1	.	.	.	.	/	/
CCn1cc(C(=O)N2CCN(c3ccccc3OC)CC2)c(=O)c2ccc(C)nc21	.	.	.	.	/	/
COc1ccc(N2C(=O)N(C(C)C)C(O)C2O)cc1Cl (stereo not drawn)	.	.	.	.	/	/
CCCC(=O)Oc1coc(CSc2nnc(NC(=O)C3CC3)s2)cc1=O	.	5.4	.	.	.	.
COc1ccc(CC(=O)Nc2ccc(N(C)C)c3ccccc23)cc1	.	5.6	.	.	.	.
CCC(OC(=O)C1CC(=O)N(c2ccc(OC)cc2)C1)C(=O)c1ccccc1 (stereo not drawn)	.	.	.	.	/	/
CC(C)CC(=O)NCC(c1cccs1)S(=O)(=O)c1cccs1 (stereo not drawn)	.	.	.	.	/	/
O=C1CCC(=O)N1CCC1=CCCCC1	.	.	.	.	/	/
